Structures can show the parent of a compound that is named as a salt.

The text below walks through data of the supplement of paper PMC10121225.
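Also: immunostained co-cultures imaged by high-content microscopy, Z-score per plate against mean and SD of 0.1% DMSO wells, compounds added on differentiation day 18, analysed day 21.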

The assay relates to hN + hpA co-culture (H1 iNGN2 human neurons + human primary astrocytes). Nature of the assay: presynaptic density (SYNAPSIN1 puncta per MAP2 neurite area), Z-score vs DMSO controls; higher = more presynaptic puncta (synapse-promoting). As to conditions: 3 µM; 72 h.
For `OC[C@H]1O[C@@H](c2ccc(Cl)c(Cc3ccc(O[C@H]4CCOC4)cc3)c2)[C@H](O)[C@@H](O)[C@@H]1O`, the “presynaptic density (Z-score)” value is -0.331.
As for `COc1ccc(CNCc2cccc3ccccc23)cc1`, the “presynaptic density (Z-score)” value was -1.02.
In the case of `O=c1cc(-c2cccc3c2Sc2ccccc2S3)oc(N2CCOCC2)c1`, the “presynaptic density (Z-score)” value was -0.963.
On to `Cc1cc(C(N)=O)ccc1-n1c(CCC(=O)O)ccc1-c1ccc(-n2ccnc2)cc1`, for which the “presynaptic density (Z-score)” value is -0.771.
With `CN(C)Cc1ccc(-c2nc3cccc4c3n2CCNC4=O)cc1`, the “presynaptic density (Z-score)” value was -0.178.
As for `COc1ccc(C(=O)Nc2sc3c(c2C(N)=O)CCCC3)cc1OC`, the “presynaptic density (Z-score)” value was found to be 0.457.
With `CCCN[C@H]1CCc2nc(N)sc2C1` [Pramipexole], the “presynaptic density (Z-score)” value turned out to be 0.794.
For `COc1ccc2[nH]c([S@@+]([O-])Cc3ncc(C)c(OC)c3C)nc2c1` [Esomeprazole Sodium], the “presynaptic density (Z-score)” value turned out to be 0.0968.
Regarding `CC1C(=O)OC2C(O)C34C5CC(C(C)(C)C)C36C(OC(=O)C6O)OC4(C(=O)O5)C12O` (stereo not drawn) [Ginkgolide B], the “presynaptic density (Z-score)” value is -0.504.
For the molecule `C[C@@H](O[C@H]1OCCN(Cc2n[nH]c(=O)[nH]2)[C@H]1c1ccc(F)cc1)c1cc(C(F)(F)F)cc(C(F)(F)F)c1` [Aprepitant], the “presynaptic density (Z-score)” value is 0.895.
For the molecule `Cc1ccc(C(=O)N(CCCN)[C@@H](c2oc3cc(Cl)ccc3c(=O)c2Cc2ccccc2)C(C)C)cc1`, the “presynaptic density (Z-score)” value was -3.49.
`CC[C@@H]1C(=O)N(C)c2cnc(Nc3ccc(C(=O)NC4CCN(C)CC4)cc3OC)nc2N1C1CCCC1`: the “presynaptic density (Z-score)” value was -2.32.
`CCOC(=O)CCNc1cc(N2CCc3ccccc3CC2)nc(-c2ccccn2)n1`: the “presynaptic density (Z-score)” value was -3.3.
As to `O=C(NNc1ccccc1)c1ccncc1`, the “presynaptic density (Z-score)” value was -0.884.
As for `COc1cc2nc(N3CCN(C(=O)C4COc5ccccc5O4)CC3)nc(N)c2cc1OC` (stereo not drawn) [Doxazosin mesylate], the figure is 0.0192.
Consider `FC(F)(F)c1ccc(/C=C/c2nc(COc3ccc(CCCCn4ccnn4)cc3)co2)cc1` [Mubritinib (TAK 165)], for which the “presynaptic density (Z-score)” value is -3.36.
The same measure for `CC(C)NCC(O)COc1cccc2ccccc12` (stereo not drawn) [Propranolol HCl]: 0.278; for `N#CC[C@H](C1CCCC1)n1cc(-c2ncnc3[nH]ccc23)cn1`: 0.202.
On to `C=CCc1cccc(C=NNC(=O)CN2CCN(Cc3ccccc3)CC2)c1O`, for which the “presynaptic density (Z-score)” value is -1.87.
The same measure for `CCN(CC)CCCC(C)Nc1nc(C)cc(Nc2ccc3nc(C)cc(N)c3c2)n1` (stereo not drawn): -0.607; for `O=C(c1ccc(F)cc1)N1CCCC(c2nc(-c3ccc(F)cc3)no2)C1` (stereo not drawn): -0.851; for `COc1cc2c(cc1OC)[C@@H]1Cc3ccc(OC)c(OC)c3CN1CC2` [Rotundine]: -0.985.
In the case of `CC(NC(=O)Cc1cc(F)cc(F)c1)C(=O)NC1C(=O)N(C)c2ccccc2-c2ccccc21` (stereo not drawn), the “presynaptic density (Z-score)” value is -0.744.
Turning to `COc1cc(N2CCC(N)CC2)ccc1Nc1ncc(Cl)c(-c2c[nH]c3ccccc23)n1`, the “presynaptic density (Z-score)” value is -0.26.
The same measure for `O=C1NC(=O)C(c2ccccc2[N+](=O)[O-])=C1Nc1ccc(O)c(Cl)c1`: -0.662; for `C#Cc1cccc(Nc2ncnc3cc4c(cc23)OCCOCCOCCO4)c1` [Icotinib]: -0.0135; for `C[C@@H](NCCCc1cccc(C(F)(F)F)c1)c1cccc2ccccc12` [Cinacalcet HCl]: -1.05.
The same measure for `CCCCCCCCc1ccc(CCC(N)(CO)CO)cc1` [Fingolimod (FTY720) HCl]: 0.342; for `O=C(O)c1cccc(-c2noc(-c3ccccc3F)n2)c1` [Ataluren (PTC124)]: -0.0102; for `O=C(NC[C@H]1CN(c2ccc(N3CCOCC3=O)cc2)C(=O)O1)c1ccc(Cl)s1` [Rivaroxaban]: -0.11.
For the molecule `C[C@H](N[C@@H](CCc1ccccc1)C(=O)O)C(=O)N1CCC[C@H]1C(=O)O`, the “presynaptic density (Z-score)” value is -0.963.
Take `Cc1cc(OCCCS(C)(=O)=O)cc(C)c1-c1cccc(COc2ccc3c(c2)OC[C@H]3CC(=O)O)c1`: the “presynaptic density (Z-score)” value is -0.294.
The same measure for `CC(C)(C)c1cnc(CSc2cnc(NC(=O)C3CCNCC3)s2)o1`: -3.77; for `O=C(Nc1ccccc1Br)N[C@@H]1CCN(c2ccc(C(F)(F)F)cn2)C1`: -1.47.
Regarding `Cc1[nH]c(/C=C2\C(=O)Nc3ccc(S(=O)(=O)N(C)c4cccc(Cl)c4)cc32)c(C)c1C(=O)N1CCN(C)CC1`, the “presynaptic density (Z-score)” value was determined as 0.365.
On to `CC(C)c1noc(N2CCC(COc3ccc(-c4ccc(S(C)(=O)=O)cc4)nc3)CC2)n1`, for which the “presynaptic density (Z-score)” value is 0.0886.
With `Cc1ccc(S(=O)(=O)n2c(N)nc3ccccc32)cc1` [ML130 (Nodinitib-1)], the “presynaptic density (Z-score)” value is 0.396.
`CCOC(=O)c1ccc(N2NC(=O)C(=Cc3ccc([N+](=O)[O-])o3)C2=O)cc1`: the “presynaptic density (Z-score)” value amounted to 0.0787.
